From PubChem
The list is not random: actives were taken first. Their share in the collection is about 2.7%.
ANO1 activ: mouse TMEM16A channel activation, primary screen. Q8BHY3. HEK293 TMEM16A/YFP-H148Q/I152L, iodide quench fluorescence; stronger effect = lower value. B-score at 10 µM. 340,000 tested, 0.3% active;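 active means fluorescence-ratio B-score plate-corrected deviation score at least 3 library SD below zero, with starting fluorescence score within 5 deviations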;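 further: channel opened by trigger with iodide after compound preincubation; score built on the fluorescence ratio of max minus min over baseline; more negative score means more quench and so TMEM16A activation or potentiation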
Target sequence (Q8BHY3 whole entry, looked up): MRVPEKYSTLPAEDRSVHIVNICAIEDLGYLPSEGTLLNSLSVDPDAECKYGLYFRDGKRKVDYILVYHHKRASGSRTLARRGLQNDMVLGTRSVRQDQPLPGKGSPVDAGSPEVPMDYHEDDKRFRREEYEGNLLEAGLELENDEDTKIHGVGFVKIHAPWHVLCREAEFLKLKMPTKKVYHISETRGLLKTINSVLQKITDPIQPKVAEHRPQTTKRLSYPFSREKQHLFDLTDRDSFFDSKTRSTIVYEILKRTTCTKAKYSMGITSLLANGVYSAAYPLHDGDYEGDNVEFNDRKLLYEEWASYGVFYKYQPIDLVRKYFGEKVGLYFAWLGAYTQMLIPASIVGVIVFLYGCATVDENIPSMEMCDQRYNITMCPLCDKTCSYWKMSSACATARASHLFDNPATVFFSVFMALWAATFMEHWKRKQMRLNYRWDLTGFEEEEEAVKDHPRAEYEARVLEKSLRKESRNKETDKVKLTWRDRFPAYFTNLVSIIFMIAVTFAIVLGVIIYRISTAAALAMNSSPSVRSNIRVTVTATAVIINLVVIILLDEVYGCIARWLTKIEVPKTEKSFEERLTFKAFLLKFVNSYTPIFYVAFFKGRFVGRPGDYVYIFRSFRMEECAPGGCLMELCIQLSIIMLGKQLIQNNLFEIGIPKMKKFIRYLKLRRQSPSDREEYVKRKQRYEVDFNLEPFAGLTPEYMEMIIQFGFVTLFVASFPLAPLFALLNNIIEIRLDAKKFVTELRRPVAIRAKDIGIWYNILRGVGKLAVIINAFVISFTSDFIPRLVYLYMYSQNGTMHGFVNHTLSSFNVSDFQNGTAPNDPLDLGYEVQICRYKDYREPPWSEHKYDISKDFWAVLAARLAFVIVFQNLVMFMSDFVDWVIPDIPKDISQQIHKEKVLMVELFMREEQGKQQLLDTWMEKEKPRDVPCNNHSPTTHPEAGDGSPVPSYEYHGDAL
PREPL inh: inhibits the human prolyl oligopeptidase-like enzyme. Q4J6C6. recombinant PREPL, fluorescence polarization activity-based probe. inhibition, % at 5.96 µM. 320,000 tested, 0.68% active. AID 2751;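 further: 0% = enzyme with DMSO and 100% = wells lacking enzyme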
PP1 counter: PP1-alpha (human) inhibition in PP5 counter-screen. P62136. purified PP1alpha, OMFP fluorescence. inhibition, % at 6.7 µM. 320,000 tested, 0.9% active;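 active means inhibition above the mean inhibition of all tested compounds plus 3 SD, computed separately for each screening campaign, cut at about 15% in these data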
ANO1 block: inhibitors of mouse TMEM16A calcium-activated chloride channel; 310,000 tested, 1.2% active; HEK293 TMEM16A/YFP iodide influx fluorescence, ionomycin; Q8BHY3; normalized B-score (activity score, 25-100; higher = stronger inhibition) at 10 µM;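 active means ratio plate-corrected score three or more library SD toward inhibition, starting fluorescence score within five deviations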;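 further: score derived from kinetic fluorescence span divided by baseline fluorescence per well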
FID counter: fluorescent intercalator displacement, NS3 helicase counter-screen | DNA fluorescent intercalator displacement, fluorescence | inhibition, % at 7.9 µM | 290,000 tested, 0.17% active; in the data active means inhibition above about 37%;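 further: 0% = vehicle and 100% = reference compound; higher means more ethidium bromide displaced from hairpin DNA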
PP5 primary: PP5 (human) phosphatase inhibition; P53041; 320,000 tested, 0.18% active; inhibition, % at 6.7 µM; AID 1987; purified PP5c, OMFP substrate fluorescence;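 active means inhibition above the campaign's mean inhibition across all tested compounds plus 3 SD, cut at about 9.5% in these data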;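 further: 0% = DMSO only and 100% = 100 µM cantharidin control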
PREPL inh cf: confirmation of human PREPL enzyme inhibitors. shares compounds with PREPL inh. recombinant PREPL, fluorescence polarization activity probe. inhibition, % at 5.96 µM. 2,000 tested, 67% active;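 further: 0% = protein with DMSO and 100% = wells lacking protein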
An asterisk follows results filed as active. Unless noted, no stated cut-off is given here; in the data, active means inhibition above about 43%; inactive means the rest.

What do the screens show for `O=C(C[n+]1ccccc1)N/N=C/c1ccc(Cl)cc1`?
ANO1 activ: inactive; PREPL inh: -14.1; PP1 counter: -5.2; PP5 primary: 1.5

What do the screens show for `O=[N+]([O-])c1ccc(CN2CCN(c3ccc([N+](=O)[O-])cc3)CC2)cc1`?
ANO1 activ: inactive; PREPL inh: 44.6*; PP1 counter: -0.1; ANO1 block: inactive; FID counter: 2.6; PP5 primary: 2.0; PREPL inh cf: 50.7*

What do the screens show for `COc1ccc(N(C)C(=O)c2cc3c(s2)-c2ccccc2OC3)c(OC)c1`?
ANO1 activ: inactive; PREPL inh: -2.5; PP1 counter: 1.8; ANO1 block: inactive; FID counter: -34.0; PP5 primary: 4.5

How did COc1ccccc1/C=N/NC(=O)c1cccc(OC(F)(F)C(F)F)c1 do in these assays?
ANO1 activ: inactive; PREPL inh: 7.8; PP1 counter: -1.9; ANO1 block: inactive; FID counter: -7.0; PP5 primary: 3.6

How did COc1ccc(CN2CCNC(=O)C2CC(=O)NCC(C)(C)N2CCOCC2)cc1C (stereo not drawn) do in these assays?
ANO1 activ: inactive; PREPL inh: 8.1; PP1 counter: -1.8; ANO1 block: inactive; FID counter: 5.3; PP5 primary: 0.7

What do the screens show for `Cc1cccc(OC(C)C(=O)Nc2ccc(N3CCCCC3)cc2)c1` (stereo not drawn)?
ANO1 activ: inactive; PREPL inh: 44.0*; PP1 counter: -2.8; ANO1 block: inactive; PP5 primary: 1.2; PREPL inh cf: 44.2*

What do the screens show for `Cc1cccc(C2CC(c3ccc(F)cc3)Nc3nc(N)nn32)c1` (stereo not drawn)?
ANO1 activ: inactive; PREPL inh: 50.9*; PP1 counter: -1.1; ANO1 block: inactive; PP5 primary: -0.1; PREPL inh cf: 55.0*

Results for CCc1nnc(NC(=O)C2(C)COC(c3ccc(OC)cc3)OC2)s1 (stereo not drawn) ?
ANO1 activ: inactive; PREPL inh: 4.3; PP1 counter: -5.8; ANO1 block: inactive; FID counter: -24.9; PP5 primary: -0.5

How did CC(SC(C)C(=O)NN=Cc1cccc(F)c1)C(=O)NN=Cc1cccc(F)c1 (stereo not drawn) do in these assays?
ANO1 activ: inactive

What do the screens show for `O=C(NC(Cc1ccccc1)C(=O)N1CCN(c2ccccc2O)CC1)c1ccccc1` (stereo not drawn)?
ANO1 activ: inactive

How did COc1ccc(Nc2nc(N)nc(CN3CCc4ccccc4C3)n2)cc1 do in these assays?
ANO1 activ: inactive; PREPL inh: 43.4*; PP1 counter: 4.3; ANO1 block: inactive; FID counter: -1.4; PP5 primary: 0.7; PREPL inh cf: 33.2

How did Oc1cc(Nc2cccnc2)cc2cccnc12 do in these assays?
ANO1 activ: inactive; PREPL inh: 29.1

How did Cc1cc(C)c(S(=O)(=O)Nc2ccccc2C(=O)OCC(=O)NCc2ccccc2)c(C)c1 do in these assays?
ANO1 activ: inactive; PREPL inh: -2.8; PP1 counter: 3.1; ANO1 block: inactive; FID counter: -14.2; PP5 primary: 3.1

Results for CC(=O)Oc1c(S(=O)(=O)c2ccc(C)cc2)c(C)nn1C(C)(C)C ?
ANO1 activ: inactive; PREPL inh: -7.7; PP1 counter: -1.7; ANO1 block: inactive; FID counter: -16.2; PP5 primary: 2.6

Results for CCc1cc(=O)oc2c(C)c(OC(C)C(=O)NC3CC(C)(C)NC(C)(C)C3)ccc12 (stereo not drawn) ?
ANO1 activ: inactive; PREPL inh: 48.9*; PP1 counter: 0.7; ANO1 block: inactive; FID counter: 29.3; PP5 primary: -2.1; PREPL inh cf: 38.3

Results for Cc1cc(N2CCOCC2)nc2ccc(NC(=O)CCC(=O)N3CCN(c4ccc(F)cc4)CC3)cc12 ?
ANO1 activ: inactive; PREPL inh: 43.5*; PP1 counter: 3.3; ANO1 block: inactive; FID counter: -4.8; PP5 primary: 1.9; PREPL inh cf: 39.1

Results for Cc1ccc2[nH]c3c(c2c1)CCc1cn[nH]c1-3 ?
ANO1 activ: inactive; PREPL inh: 46.6*; PP1 counter: 1.7; ANO1 block: inactive; FID counter: 18.2; PP5 primary: 8.0; PREPL inh cf: 25.4
